Source: PubChem BioAssay (Tox21)
Several values for one entry are separate records, joined by “and”; a condition that tells them apart may be missing. Equal entries are not always repeated. Results filed as inconclusive are left out. Activity calls are given as the source filed them. Unless noted, calls follow the shape of the dose curve; as a rule, active = well fitted curve in the direction sought with a large enough effect in the repeat runs; inconclusive = weak or mixed curves; inactive = no such curve, though single readings can be large; an effect the other way counts as inactive or inconclusive.

Assays:
[1] = qHTS assay to test for compound auto fluorescence at 535 nm (green) in HEK293 cells (AID 720680)
[2] = qHTS assay to test for compound auto fluorescence at 460 nm (blue) in HEK293 cell free culture (AID 720681)
Method in brief: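 Test compounds were pinned into cell-free culture medium (DMEM with 10% FBS) and fluorescence was read directly at Ex/Em 405/460 nm. Signals were expressed as fluorescence equivalents of triamterene, with DMSO vehicle as control.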

[3] = qHTS assay to test for compound auto fluorescence at 535 nm (green) in HEK293 cell free culture (AID 720682)
Method in brief: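 Fluorescein serves as the green reference fluorophore; each compound's intrinsic emission at 535 nm (excitation 485 nm) is reported as an equivalent amount of that dye, measured in serum-containing DMEM without cells.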

[4] = qHTS assay to test for compound auto fluorescence at 590 nm (red) in HEK293 cell free culture (AID 720683)
Method in brief: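 Tox21 10K library compounds were pinned into cell-free DMEM with 10% FBS and fluorescence was read at excitation 540 nm. Activity is expressed as Rose Bengal sodium equivalency.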

[5] = qHTS assay to test for compound auto fluorescence at 590 nm (red) in HepG2 cell free culture (AID 720684)
Method in brief: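 Measured in medium alone (MEM containing 10% FBS) following pintool addition of compound; emission at 590 nm with 540 nm excitation, referenced to Rose Bengal sodium.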

[6] = qHTS assay to test for compound auto fluorescence at 460 nm (blue) in HepG2 cell free culture (AID 720685)
Method in brief: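 Compound (23 nL) or DMSO pinned into cell-free MEM with 10% FBS; blue fluorescence read at 405/460 nm excitation/emission, expressed as auto-fluorescence equivalency to triamterene.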

[7] = qHTS assay to test for compound auto fluorescence at 535 nm (green) in HepG2 cell free culture (AID 720686)
[8] = qHTS assay to test for compound auto fluorescence at 460 nm (blue) in HepG2 cells (AID 720687)
Method in brief: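 Cells (2,000/well in MEM with 10% FBS) attached overnight at 37 C, then were exposed to compound or DMSO for 1 hr at 37 C, 5% CO2. Fluorescence read at Ex/Em 405/460 nm, expressed as triamterene-equivalent signal.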

[9] = target: Glucocorticoid receptor (Homo sapiens) (UniProt P04150); test: qHTS assay to identify small molecule agonists of the glucocorticoid receptor (GR) signaling pathway (AID 720691; active = well fitted activation curve with a large enough effect in the signal ratio in the repeat runs, not every such curve was filed as active; the % refers to the signal ratio)
Method in brief: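 qHTS in GR-bla HeLa cells: 4 h settling at 37 C/5% CO2, 18 h compound incubation at 37 C, 2 h LiveBLAzer B/G FRET substrate at room temperature, fluorescence intensity measured.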

[10] = target: Glucocorticoid receptor (Homo sapiens) (UniProt P04150); test: qHTS assay to identify small molecule antagonists of the glucocorticoid receptor (GR) signaling pathway (AID 720692; active = well fitted inhibition curve with a large enough effect in the signal ratio in the repeat runs, not every such curve was filed as active; the % refers to the signal ratio)
Method in brief: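 Inhibition of glucocorticoid signalling is measured in HeLa cells with a GRE-controlled beta-lactamase reporter; cells are co-treated with compound and 5 nM dexamethasone (final) for 18 h before FRET substrate readout.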

[11] = qHTS assay to identify small molecule antagonists of the glucocorticoid receptor (GR) signaling pathway - cell viability counter screen (AID 720693); also: nearly all actives have a fitted effect of over 55% in size
[12] = qHTS assay for identifying genotoxic compounds that show differential cytotoxicity against isogenic chicken DT40 cell lines with known DNA damage response pathways - wild type cell line (AID 743012); also: nearly all actives have a fitted effect of over 60% in size; also: potency is read from the fitted curve at half-maximal effect
Method in brief: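 First, wild type DT40 cells were plated at 300 per well and equilibrated about 0.5 h at 37 C/5% CO2. Next, compounds in DMSO were added and exposure lasted 40 h. Finally, CellTiter-Glo was added for 30 min at room temperature and luminescence recorded.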

[13] = qHTS assay for identifying genotoxic compounds that show differential cytotoxicity against isogenic chicken DT40 cell lines with known DNA damage response pathways - Rev3 mutant cell line (AID 743014); also: nearly all actives have a fitted effect of over 55% in size; also: potency is read from the fitted curve at half-maximal effect
[14] = qHTS assay for identifying genotoxic compounds that show differential cytotoxicity against isogenic chicken DT40 cell lines with known DNA damage response pathways - Rad54/Ku70 mutant cell line (AID 743015); also: nearly all actives have a fitted effect of over 60% in size; also: potency is read from the fitted curve at half-maximal effect
[15] = qHTS assay to identify small molecule antagonists of the androgen receptor (AR) signaling pathway - cell viability counter screen (AID 743033; also: nearly all actives have a fitted effect of over 45% in size)
[16] = target: Androgen receptor (Homo sapiens) (UniProt P10275); test: qHTS assay to identify small molecule antagonists of the androgen receptor (AR) signaling pathway (AID 743035; active = well fitted inhibition curve with a large enough effect in the signal ratio in the repeat runs, not every such curve was filed as active; the % refers to the signal ratio)
Method in brief: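 Beta-lactamase FRET read (2 h RT incubation with LiveBLAzer B/G) following 16 h of compound plus R1881 treatment of AR-UAS-bla HEK293 cells, which had been pre-incubated 4 h at 37C.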

[17] = target: Androgen receptor (Homo sapiens) (UniProt P10275); test: qHTS assay to identify small molecule agonists of the androgen receptor (AR) signaling pathway (AID 743036; active = well fitted activation curve with a large enough effect in the signal ratio in the repeat runs, with a control signal flat, not every such curve was filed as active; the % refers to the signal ratio)
Method in brief: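 Fluorescence from a beta-lactamase FRET substrate served as read-out in AR-UAS-bla GripTite HEK293 cells. Cells were treated with DMSO-dissolved compounds for 16 h at 37C, then with LiveBLAzer B/G substrate for 2 h at room temperature.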

[18] = target: Androgen receptor (Homo sapiens) (UniProt P10275); test: qHTS assay to identify small molecule agonists of the androgen receptor (AR) signaling pathway using the MDA cell line (AID 743040; also: nearly all actives have a fitted effect of over 20% in size)
Method in brief: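 Luminescence from ONE-Glo, read after 30 min at room temperature, reflects MMTV-driven luciferase in MDA-kb2 cells (AR- and GR-responsive). Treatment lasted 16 h at 37C, 0% CO2.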

[19] = qHTS assay to identify small molecule antagonists of the androgen receptor (AR) signaling pathway using the MDA cell line - cell viability counter screen (AID 743041; also: nearly all actives have a fitted effect of over 45% in size)
Method in brief: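 Viability counter screen run alongside the AR antagonist reporter: cells seeded 5 h before compound, R1881 added, 16 h incubation at 37C without CO2, fluorescent CellTiter-Fluor signal quantified.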

[20] = qHTS assay to identify small molecule antagonists of the thyroid receptor (TR) signaling pathway - cell viability counter screen (AID 743064); also: nearly all actives have a fitted effect of over 50% in size; also: potency is read from the fitted curve at half-maximal effect
Method in brief: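 Fluorescence from CellTiter-Fluor, added after 23.5 h exposure at 37 °C, reported viability of GH3.TRE-Luc cells co-treated with compound and 1 nM T3. Measured in the same wells as the luciferase TR readout.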
% is scaled to controls: 0 for no effect and ±100 for the full control effect.

Sequence of Androgen receptor (Homo sapiens) (P10275 whole entry, looked up): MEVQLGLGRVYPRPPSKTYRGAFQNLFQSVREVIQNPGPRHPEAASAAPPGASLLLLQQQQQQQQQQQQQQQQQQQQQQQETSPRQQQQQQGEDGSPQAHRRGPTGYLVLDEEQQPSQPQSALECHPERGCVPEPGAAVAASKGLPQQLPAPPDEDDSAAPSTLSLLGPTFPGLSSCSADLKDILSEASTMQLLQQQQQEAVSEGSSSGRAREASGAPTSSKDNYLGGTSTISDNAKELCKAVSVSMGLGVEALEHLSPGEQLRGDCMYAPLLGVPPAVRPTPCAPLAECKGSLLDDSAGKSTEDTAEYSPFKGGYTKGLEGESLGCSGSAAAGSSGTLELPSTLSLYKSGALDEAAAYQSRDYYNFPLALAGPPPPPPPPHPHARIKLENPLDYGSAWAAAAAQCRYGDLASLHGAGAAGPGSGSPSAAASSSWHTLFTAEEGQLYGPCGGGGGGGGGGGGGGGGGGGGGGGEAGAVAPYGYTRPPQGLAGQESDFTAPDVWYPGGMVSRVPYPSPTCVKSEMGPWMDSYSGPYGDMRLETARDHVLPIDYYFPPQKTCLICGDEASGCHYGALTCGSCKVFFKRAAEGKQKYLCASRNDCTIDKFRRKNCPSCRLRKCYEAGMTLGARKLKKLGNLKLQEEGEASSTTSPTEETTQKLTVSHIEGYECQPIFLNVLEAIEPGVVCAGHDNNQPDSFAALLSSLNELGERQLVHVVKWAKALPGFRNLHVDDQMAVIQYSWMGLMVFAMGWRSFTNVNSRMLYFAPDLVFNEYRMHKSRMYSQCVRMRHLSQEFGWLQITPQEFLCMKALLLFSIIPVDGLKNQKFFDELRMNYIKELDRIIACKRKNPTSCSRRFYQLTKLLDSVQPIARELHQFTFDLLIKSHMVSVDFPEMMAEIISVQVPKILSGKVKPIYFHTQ
Sequence of Glucocorticoid receptor (Homo sapiens) (P04150 whole entry, looked up): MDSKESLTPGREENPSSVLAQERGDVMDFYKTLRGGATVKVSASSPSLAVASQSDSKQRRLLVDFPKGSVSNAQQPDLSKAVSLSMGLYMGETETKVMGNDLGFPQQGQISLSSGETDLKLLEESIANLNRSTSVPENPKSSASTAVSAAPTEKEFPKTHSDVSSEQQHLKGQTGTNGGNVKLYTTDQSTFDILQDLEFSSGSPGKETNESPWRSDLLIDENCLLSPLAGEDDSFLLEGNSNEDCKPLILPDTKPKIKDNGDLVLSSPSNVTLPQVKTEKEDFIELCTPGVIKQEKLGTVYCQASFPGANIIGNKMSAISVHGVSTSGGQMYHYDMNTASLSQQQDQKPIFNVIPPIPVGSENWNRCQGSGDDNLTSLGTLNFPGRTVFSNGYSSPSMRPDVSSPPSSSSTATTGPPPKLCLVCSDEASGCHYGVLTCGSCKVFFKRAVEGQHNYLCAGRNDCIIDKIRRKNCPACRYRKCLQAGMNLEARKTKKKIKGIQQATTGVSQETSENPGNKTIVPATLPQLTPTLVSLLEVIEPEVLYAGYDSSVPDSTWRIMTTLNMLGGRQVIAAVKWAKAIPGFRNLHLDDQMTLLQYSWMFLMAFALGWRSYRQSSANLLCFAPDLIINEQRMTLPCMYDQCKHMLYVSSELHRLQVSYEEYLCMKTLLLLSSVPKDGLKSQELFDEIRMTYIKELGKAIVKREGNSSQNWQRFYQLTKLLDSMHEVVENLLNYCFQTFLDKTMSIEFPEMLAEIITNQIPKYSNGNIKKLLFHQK

CCC1(c2ccccc2)C(=O)N(COC)C(=O)N(COC)C1=O
inactive: outcome [1] | outcome [2] | outcome [3] | outcome [4] | outcome [5] | outcome [6] | outcome [7] | outcome [8] | Potency [9] | Potency [10] | Potency [11] | Potency [12] | Potency [13] | Potency [14] | Potency [15] | Potency [16] | outcome [17] | outcome [18] | Potency [19]

O=C(Cl)/C=C/C(=O)Cl
inactive: outcome [1] | outcome [2] | outcome [3] | outcome [4] | outcome [5] | outcome [6] | outcome [7] | outcome [8] | Potency [9] | Potency [10] | Potency [11] | Potency [12] | Potency [14] | Potency [15] | outcome [17] | outcome [18] | Potency [19]

CCN[C@H](C)Cc1cccc(C(F)(F)F)c1
inactive: outcome [1] | outcome [2] | outcome [3] | outcome [4] | outcome [5] | outcome [6] | outcome [7] | outcome [8] | Potency [9] | Potency [10] | Potency [11] | Potency [15] | Potency [19]
active: Potency [12] 60.9 µM | Potency [13] 30.5 µM | Potency [14] 54.3 µM

Clc1nc(Cl)nc(Nc2ccccc2Cl)n1
inactive: outcome [1] | outcome [2] | outcome [3] | outcome [4] | outcome [5] | outcome [6] | outcome [7] | outcome [8] | Potency [9] | Potency [10] | Potency [11] | Potency [12] | Potency [13] | Potency [14] | Potency [15] | Potency [20]

CCC1(CC)C(=O)C=CNC1=O
inactive: outcome [1] | outcome [2] | outcome [3] | outcome [4] | outcome [5] | outcome [6] | outcome [7] | outcome [8] | Potency [9] | Potency [10] | Potency [11] | Potency [12] | Potency [13] | Potency [14] | Potency [15] | Potency [20]

C=CC=O
inactive: outcome [1] | outcome [2] | outcome [3] | outcome [4] | outcome [5] | outcome [6] | outcome [7] | outcome [8] | Potency [9] | Potency [10] | Potency [11] | Potency [12] | Potency [13] | Potency [14] | Potency [15] | Potency [19]

C/C(=N\NC(=O)Nc1cc(F)cc(F)c1)c1ncccc1C(=O)O
inactive: outcome [1] | outcome [2] | outcome [3] | outcome [4] | outcome [5] | outcome [6] | outcome [7] | outcome [8] | Potency [9] | Potency [10] | Potency [11] | Potency [12] | Potency [13] | Potency [14] | Potency [15] | Potency [19] | Potency [20]

NC(=O)OCCCc1ccccc1
active: Potency [12] 13.3 µM | Potency [13] 11.9 µM | Potency [14] 29.8 µM
inactive: outcome [1] | outcome [2] | outcome [3] | outcome [4] | outcome [5] | outcome [6] | outcome [7] | outcome [8] | Potency [9] | Potency [10] | Potency [11] | Potency [15] | Potency [19] | Potency [20]

COC1=CC(=O)O[C@@H](/C=C/c2ccccc2)C1
inactive: outcome [1] | outcome [2] | outcome [3] | outcome [4] | outcome [5] | outcome [6] | outcome [7] | outcome [8] | Potency [9] | Potency [10] | Potency [11] | Potency [12] | Potency [14] | Potency [15] | Potency [19]

CCN(CCO)CCn1c(Cc2ccccc2)nc2c1c(=O)n(C)c(=O)n2C
inactive: outcome [1] | outcome [2] | outcome [3] | outcome [4] | outcome [5] | outcome [6] | outcome [7] | outcome [8] | Potency [9] | Potency [10] | Potency [11] | Potency [12] | Potency [13] | Potency [14] | Potency [15] | Potency [19]

CCCCCCCC(=O)Cl
inactive: outcome [1] | outcome [2] | outcome [3] | outcome [4] | outcome [5] | outcome [6] | outcome [7] | outcome [8] | Potency [9] | Potency [10] | Potency [11] | Potency [12] | Potency [13] | Potency [14] | Potency [15] | Potency [19] | Potency [20]

CC[C@H](N)c1ccccc1
inactive: outcome [1] | outcome [2] | outcome [3] | outcome [4] | outcome [5] | outcome [6] | outcome [7] | outcome [8] | Potency [9] | Potency [10] | Potency [11] | Potency [12] | Potency [13] | Potency [14] | Potency [15] | Potency [16] | outcome [17] | outcome [18] | Potency [19]

COc1cccc(C=O)c1
inactive: outcome [1] | outcome [2] | outcome [3] | outcome [4] | outcome [5] | outcome [6] | outcome [7] | outcome [8] | Potency [9] | Potency [10] | Potency [11] | Potency [12] | Potency [13] | Potency [14] | Potency [15] | Potency [19]

NCC1(CC(=O)O)CCCCC1
inactive: fluorescence, % of fluorescein [1] 0.112% [at 18.6 µM] | fluorescence, % of fluorescent control [2] 0.0173% [at 18.6 µM] | activity change [3] 0.0242% [at 18.6 µM] | fluorescence, % of fluorescent control [4] 0.0512% [at 18.6 µM] | fluorescence, % of Rose Bengal [5] 0.0064% [at 18.6 µM] | fluorescence, % of fluorescent control [6] 0.0583% [at 18.6 µM] | fluorescence, % of fluorescein control [7] -0.0096% [at 18.6 µM] | fluorescence, % of fluorescent control [8] 0.027% [at 18.6 µM] | Potency [9] | Potency [10] | Potency [11] | Potency [12] | Potency [13] | Potency [14] | Potency [19] | Potency [20]

ClCOCCl
inactive: outcome [1] | outcome [2] | outcome [3] | outcome [4] | outcome [5] | outcome [6] | outcome [7] | outcome [8] | Potency [9] | Potency [10] | Potency [12] | Potency [14] | Potency [15] | Potency [19] | Potency [20]

ClC1=C(Cl)C2(Cl)C(CBr)CC1(Cl)C2(Cl)Cl (stereo not drawn)
inactive: outcome [1] | outcome [2] | outcome [3] | outcome [4] | outcome [5] | outcome [6] | outcome [7] | outcome [8] | Potency [9] | Potency [10] | Potency [15] | Potency [19]
active: Potency [14] 30.6 µM | Potency [20] 26.6 µM and 48.6 µM

CCN(CCO)CCO
inactive: outcome [1] | outcome [2] | outcome [3] | outcome [4] | outcome [5] | outcome [6] | outcome [7] | outcome [8] | Potency [9] | Potency [10] | Potency [11] | Potency [12] | Potency [14] | Potency [15] | Potency [19] | Potency [20]
